Our source for the growth values is PubChem BioAssay (NCI).

The structures appear in SMILES notation. Compounds without any hit were thinned out: in the full panel of roughly 83,000, 20% have a hit.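 Cells were grown in 96-well plates and exposed to the test compound at a single concentration for 48 hours; results are reported as percent growth, with values below 10 considered active.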 Unmarked numbers belong to inactive results. Active and inactive are the calls of the source.

Some test systems named below: NCI-H23 lung; NCI-H226 lung; NCI-H322M lung; HOP-62 NSCLC; NCI-H460 lung; A549/ATCC NSCLC; 786-0 renal; COLO 205 colon; DU-145 prostate; K-562 leukemia; MALME-3M melanoma; MDA-MB-231 breast; RXF 393 renal; SF-268 CNS; SF-295 CNS; SF-539 CNS; UACC-257 melanoma; M14 melanoma.
Holding throughout (assay): NCI-60 one-dose screen, 48 h (100 = growth as untreated, 0 = no growth, -100 = all killed)
Conditions in all cases: 10 µM unless noted

For `CC(=O)NCCN`, the growth with NCI-H23 lung was 111%; with NCI-H226 lung it was 97.5%; in the experiment with NCI-H322M lung, 108%; in the experiment on HOP-62 NSCLC it was 108%; with NCI-H460 lung, 109%; in the experiment on A549/ATCC NSCLC, 96.6%. Besides, the growth was 98.3% in the experiment on 786-0 renal; 106% with COLO 205 colon; 116% with DU-145 prostate; 101% in the experiment on K-562 leukemia; 100% in the experiment with MALME-3M melanoma; 101% with MDA-MB-231 breast. Moreover, the growth is 90.1% with RXF 393 renal; 108% with SF-268 CNS; 101% in the experiment on SF-295 CNS; 94.9% in the experiment with SF-539 CNS; 86.9% in the experiment on UACC-257 melanoma; 108% in the experiment on M14 melanoma.

As for `CC1CCCCC[N+]12CCCC2` (stereo not drawn), the growth with NCI-H23 lung was 111%; with NCI-H226 lung it was 93.6%; in the experiment with NCI-H322M lung, 96.4%; with HOP-62 NSCLC, 103%; in the experiment with NCI-H460 lung, 113%; with A549/ATCC NSCLC, 103%. Moreover, the growth in the experiment on 786-0 renal is 96.8%; with COLO 205 colon it was 108%; with DU-145 prostate, 105%; with K-562 leukemia, 107%; in the experiment with MALME-3M melanoma, 100%; with MDA-MB-231 breast, 99%. Moreover, the growth was 92% with RXF 393 renal; 109% in the experiment on SF-268 CNS; 92.2% with SF-295 CNS; 104% in the experiment with SF-539 CNS; 104% in the experiment with UACC-257 melanoma; 102% in the experiment on M14 melanoma.

Take `O=C1Nc2c(c(=O)n(-c3ccccc3)c3ccccc23)C(c2ccc(Cl)cc2)N1` (stereo not drawn): the growth in the experiment with NCI-H23 lung is 90.4%; with NCI-H226 lung it was 99.2%; in the experiment on NCI-H322M lung, 95.5%; with HOP-62 NSCLC, 84.2%; in the experiment on NCI-H460 lung, 47.7%; in the experiment on A549/ATCC NSCLC, 76.2%. Also, the growth in the experiment on 786-0 renal is 60.8%; in the experiment with COLO 205 colon it was 107%; in the experiment on DU-145 prostate it was 86.7%; with K-562 leukemia, 93.7%; with MALME-3M melanoma, 121%; with MDA-MB-231 breast, 89.1%. Also, the growth is 103% in the experiment on RXF 393 renal; 70.9% in the experiment with SF-268 CNS; 65.3% with SF-295 CNS; 77% in the experiment on SF-539 CNS; 118% with UACC-257 melanoma; 95.2% with M14 melanoma.

In the case of `CC(C)(C)c1ccc(OCCOC(=O)CBr)cc1`, the growth is 98.7% in the experiment on NCI-H23 lung; 102% in the experiment with NCI-H226 lung; 120% in the experiment with NCI-H322M lung; 99.1% with HOP-62 NSCLC; 102% in the experiment with NCI-H460 lung; 105% with A549/ATCC NSCLC. The growth in the experiment with 786-0 renal was 103%; in the experiment with COLO 205 colon, 89.1%; in the experiment on DU-145 prostate it was 109%; in the experiment with K-562 leukemia, 82.8%; in the experiment on MALME-3M melanoma, 107%; with MDA-MB-231 breast it was 88%. In addition, the growth with RXF 393 renal was 78.5%; in the experiment on SF-268 CNS it was 96.3%; in the experiment with SF-295 CNS it was 116%; in the experiment with SF-539 CNS, 100%; with UACC-257 melanoma it was 106%; with M14 melanoma it was 95.8%.

For `C[C@]12CC[C@H]3[C@@H](CC[C@H]4C[C@@H](O)CC[C@@]43C)[C@@H]1CC(=O)C2`, the growth with NCI-H23 lung is 99.9%; in the experiment with NCI-H226 lung, 100%; in the experiment on NCI-H322M lung it was 106%; with HOP-62 NSCLC it was 96.8%; with NCI-H460 lung, 103%; with A549/ATCC NSCLC it was 100%. Also, the growth was 107% in the experiment with 786-0 renal; 101% with COLO 205 colon; 107% in the experiment with DU-145 prostate; 94.1% with K-562 leukemia; 163% with MALME-3M melanoma; 112% with MDA-MB-231 breast. The growth with RXF 393 renal was 118%; in the experiment on SF-268 CNS it was 97.9%; in the experiment with SF-539 CNS, 92.7%; in the experiment with UACC-257 melanoma, 104%; with M14 melanoma, 108%.

Turning to `COc1cc2cn3c4ccc(O)cc4[nH]c(=O)c3c2cc1OC`, the growth in the experiment on NCI-H23 lung was -6.02% (active); in the experiment on NCI-H226 lung, 8.14% (active); in the experiment with NCI-H322M lung, 1.3% (active); in the experiment with HOP-62 NSCLC, 4.45% (active); in the experiment with NCI-H460 lung it was -55.7% (active); in the experiment on A549/ATCC NSCLC it was 10.6%. Further, the growth in the experiment on 786-0 renal was 1.09% (active); in the experiment on COLO 205 colon it was -19.5% (active); in the experiment with DU-145 prostate, 3.02% (active); in the experiment with K-562 leukemia it was 3.94% (active); in the experiment on MALME-3M melanoma, 1.16% (active); in the experiment with MDA-MB-231 breast it was 30.9%. For the same molecule, the growth in the experiment with RXF 393 renal is 26.8%; with SF-268 CNS it was 18.1%; in the experiment with SF-295 CNS it was -11% (active); with SF-539 CNS, 5.31% (active); with UACC-257 melanoma, -10.1% (active); in the experiment on M14 melanoma, 3.61% (active).

For `COc1cc2c(c3c1c(=O)c1cccc(F)c1n3C)C=CC(C)(C)O2`, the growth in the experiment on NCI-H23 lung is 99%; in the experiment with NCI-H226 lung, 110%; with NCI-H322M lung, 79.5%; with HOP-62 NSCLC it was 99.2%; in the experiment on NCI-H460 lung, 102%; in the experiment on A549/ATCC NSCLC, 89.4%. Moreover, the growth is 103% with 786-0 renal; 102% in the experiment on COLO 205 colon; 92.9% in the experiment on DU-145 prostate; 74.6% in the experiment with K-562 leukemia; 75.9% with MALME-3M melanoma; 58.4% in the experiment with MDA-MB-231 breast. In addition, the growth in the experiment with RXF 393 renal is 88.8%; in the experiment with SF-268 CNS, 102%; in the experiment on SF-295 CNS, 91.8%; in the experiment with SF-539 CNS it was 89%; with M14 melanoma it was 101%.

With `CSCc1ncc(-c2ccc(C(F)(F)F)cc2)c(NC2CCCCCC2)n1`, the growth in the experiment with NCI-H23 lung is 65.9% [25 µM]; in the experiment on NCI-H226 lung, 87.5% [25 µM]; in the experiment on NCI-H322M lung, 97.9% [25 µM]; in the experiment on HOP-62 NSCLC, 98.6% [25 µM]; in the experiment with NCI-H460 lung it was 49.8% [25 µM]; in the experiment with A549/ATCC NSCLC it was 68.3% [25 µM]. Moreover, the growth was 66.4% [25 µM] with 786-0 renal; 95% [25 µM] with COLO 205 colon; 71.4% [25 µM] with DU-145 prostate; 29.3% [25 µM] in the experiment with K-562 leukemia; 68.8% [25 µM] in the experiment with MALME-3M melanoma; 56.2% [25 µM] with MDA-MB-231 breast. In addition, the growth in the experiment with RXF 393 renal was 75.4% [25 µM]; in the experiment on SF-268 CNS it was 75.5% [25 µM]; with SF-539 CNS, 93.8% [25 µM]; in the experiment with UACC-257 melanoma, 74.1% [25 µM]; with M14 melanoma it was 67.4% [25 µM].

As to `CCCCS(=O)(=O)c1cc(Nc2ccc(O)c3c2C(=O)c2ccccc2C3=O)ccc1C`, the growth in the experiment on NCI-H23 lung was 45.7%; with NCI-H226 lung, 87.8%; with NCI-H322M lung, 27.6%; with HOP-62 NSCLC, 72.5%; in the experiment on NCI-H460 lung, 14.9%; with A549/ATCC NSCLC it was 28.3%. Further, the growth with 786-0 renal is 87.1%; in the experiment on COLO 205 colon it was 70.7%; in the experiment with DU-145 prostate it was 42.1%; with K-562 leukemia, 67%; with MALME-3M melanoma, 2.26% (active); in the experiment on MDA-MB-231 breast it was 71.8%. The growth in the experiment on RXF 393 renal was 76.1%; in the experiment on SF-268 CNS, 84.5%; with SF-539 CNS, 86.8%; in the experiment with UACC-257 melanoma, 75.8%; with M14 melanoma, 21%.
